From PubChem BioAssay
A selection follows.
aSyn UTR act: Activators via SNCA 5'UTR binding, MLPCN. alpha-synuclein 5'UTR reporter, activators screen. activity score, % (tested at 7.5 µM), hits read low. 300,000 tested, 7.1% active; in the data active = activity score below about -60%
Active calls of the source: *.

Screening COc1ccc(C(=O)C[n+]2cn(C(F)F)c3ccccc32)c(F)c1 returned aSyn UTR act -117*.
Screening CCn1c(-c2ccc(F)cc2)cnc1SCC(=O)N1CCc2ccccc21 returned aSyn UTR act -85*.
Screening COc1cccc(NC(=O)Nc2cccc(C)n2)c1 returned aSyn UTR act -110*.
Screening C#CCOCCOCCOCCNc1nc(N2CCN(C(=O)CCCCCCCCCCNC(=O)[C@H](CCCCN)n3cc(C[C@@H](C)CC)nn3)CC2)nc(N2CCN(C(=O)CCCCCCCCCCNC(=O)[C@H](CCCCN)n3cc(C[C@@H](C)CC)nn3)CC2)n1 returned aSyn UTR act 107.
`O=C(/C=C/c1nc2ccccc2s1)N1CCCCCC1` gave aSyn UTR act -107*.
Screening Cc1ccc(C(=O)N/N=C\c2ccc(-c3ccc(Cl)c(Cl)c3)o2)cn1 returned aSyn UTR act -66*.
`O=C(Nc1ccccc1F)Nc1ccc([N+](=O)[O-])cc1Cl` gave aSyn UTR act -125*.
For Nc1c(-c2ccccc2)cnn1-c1ccc(C(=O)O)cc1 the results were aSyn UTR act -130*.
COc1cccc(/C=C2\CCc3ccccc3C2=O)c1 was read as aSyn UTR act -97*.
Cc1cc(N2CCOCC2)ccc1/C=C1/SC(=O)NC1=O was read as aSyn UTR act -67*.
For CCn1c(O)c(C=Nc2ccccc2)sc1=S the results were aSyn UTR act -153*.
O=C1C(Cl)=C(NCCCN2CCOCC2)C(=O)N1CCc1ccccc1 was read as aSyn UTR act -126*.
For O=C1CC(c2ccccc2)=NN1c1nc(-c2ccccc2)cs1 the results were aSyn UTR act -150*.
`COc1ccc(C(=O)/C=C/C(=O)N(CC(=O)NC2CCCCC2)Cc2ccccc2)c(O)c1` gave aSyn UTR act 67.
c1ccc(-c2csc(N3CCCCCC3)n2)cc1 was read as aSyn UTR act -139*.
O=c1oc2ccccc2cc1-c1nc2c(s1)CCc1ccccc1-2 was read as aSyn UTR act -81*.
For Cc1cccn2c(=O)c3cc(C(=O)NCCN4CCOCC4)c(=N)n(CCc4ccccc4)c3nc12 the results were aSyn UTR act -128*.
Screening COc1ccc(C(=O)/C=C/C(=O)N(CC(=O)NC2CCCCC2)CC2CCCO2)c(O)c1 (stereo unspecified) returned aSyn UTR act 73.
For C/C(=N/NC(=O)c1ccccn1)c1ccncc1 the results were aSyn UTR act -116*.
For CCc1cc2c(=O)c(-c3ccc4c(c3)OCCO4)coc2c(CN2CCCCC2C)c1O (stereo unspecified) the results were aSyn UTR act -65*.
Cc1ccc(NC(=O)CC2SCCNC2=O)cc1Cl (stereo unspecified) was read as aSyn UTR act -143*.
`CCOc1ccc(/C=C/C(=O)Nc2ccccc2C(F)(F)F)cc1` gave aSyn UTR act -76*.
For Cc1cccnc1NC(=O)c1ccc(OCc2c(C)noc2C)cc1 the results were aSyn UTR act -81*.
Screening O=C(Nc1cccc(Cl)c1)c1ccc2c(c1)OCCO2 returned aSyn UTR act -123*.
CC(=O)c1cccc(Nc2nc(-c3cccc([N+](=O)[O-])c3)cs2)c1 was read as aSyn UTR act -222*.
Screening C/C(CC(=O)Nc1ccccn1)=N\NC(=O)c1ccc2ccccc2c1 returned aSyn UTR act -64*.
O=C(Nc1ccc(F)cc1)C1COc2ccccc2O1 (stereo unspecified) was read as aSyn UTR act -72*.
For CC1(C)CC(/C=C/c2ccccc2)=Nc2ccccc2N1 the results were aSyn UTR act -155*.
`Cc1ccnc(Nc2nc(-c3ccc(Cl)cc3)cs2)c1` gave aSyn UTR act -163*.
For CCSc1nnc(NC(=O)c2csc(C)c2)s1 the results were aSyn UTR act -176*.
For CCOc1ccc(NC(=O)Nc2cccc(C)n2)cc1 the results were aSyn UTR act -143*.
Screening Cc1cc(Br)ccc1NC(=O)CNC(=O)Cn1ncc(Cl)c(Cl)c1=O returned aSyn UTR act 63.
COc1ccc(-c2nnc(NC(=O)C3CCCO3)s2)cc1 (stereo unspecified) was read as aSyn UTR act -112*.
Screening COC(=O)c1cccc(Nc2ncnc3ccc(C)cc23)c1 returned aSyn UTR act -88*.
`CCN(CC(=O)Nc1ccccc1C(F)(F)F)C(=O)c1oc2ccc(OC)cc2c1C` gave aSyn UTR act -65*.
`CC1CCN(c2oc(-c3ccc(F)cc3)nc2C#N)CC1` gave aSyn UTR act -67*.
For CCOCC(=O)Nc1cc(C(=O)Nc2cc(C)cc(C)c2)ccc1Cl the results were aSyn UTR act -66*.
For Cc1ccc(Nc2nnc(-c3ccc4c(c3)OCO4)o2)c(C)c1 the results were aSyn UTR act -93*.
Cc1[nH]n(-c2ccccc2)c(=O)c1N=Nc1ccc2c(c1)OCO2 was read as aSyn UTR act -214*.
`N#CC1=C2Sc3ccccc3N2CCCC1=O` gave aSyn UTR act -171*.
CC1=CC(C)(C)N=C(Nc2ccc(C)cc2)S1 was read as aSyn UTR act -169*.
For CCC1C(=O)n2nc(-c3ccccc3)cc2N=C1C (stereo unspecified) the results were aSyn UTR act -143*.
CCc1ccc(N(C(=O)c2csnn2)C(C(=O)NC(C)(C)C)c2ccccn2)cc1 (stereo unspecified) was read as aSyn UTR act -102*.
Screening CNc1ncc(C(=O)c2ccc(Br)cc2)s1 returned aSyn UTR act -108*.
`O=C(NC1CCCCC1)C(c1cccnc1)N(C(=O)CCl)c1ccc(F)cc1` (stereo unspecified) gave aSyn UTR act -94*.
For COc1cc(OC)cc(C(=O)Nc2ccc3nc4n(c(=O)c3c2)CCCC4)c1 the results were aSyn UTR act -120*.
Screening CC(=O)NC(c1ccc(Cl)cc1Cl)c1ccc2cccnc2c1O (stereo unspecified) returned aSyn UTR act 86.
Screening CCOC(=O)c1cnc2cc(-c3ccc(C(C)(C)C)cc3)nn2c1N returned aSyn UTR act -232*.
Cc1ccc(-c2cc(N)nc(-c3ccccc3)c2)cc1 was read as aSyn UTR act -87*.
For CCC(C(=O)O/N=C(\N)c1cccc(C)c1)c1ccccc1 (stereo unspecified) the results were aSyn UTR act -88*.
For c1ccc(CSc2ccc(-c3cccs3)nn2)nc1 the results were aSyn UTR act -102*.
`CCc1ccc(N(C(=O)c2csnn2)C(C(=O)NC(C)(C)CC)c2ccccn2)cc1` (stereo unspecified) gave aSyn UTR act -69*.
`CC1CCN(S(=O)(=O)c2ccc(C(=O)Nc3nnc(-c4ccco4)o3)cc2)CC1` gave aSyn UTR act 61.
`CCN1C(=O)/C(=C/C=C2/CCCN2C)OC1=S` gave aSyn UTR act -152*.
NC(=O)C1CCN(c2ncnc3c(-c4ccccc4)nsc23)CC1 was read as aSyn UTR act -112*.
`OC(c1cc(-c2ccc(C(F)(F)F)cc2)nc(C(F)(F)F)c1)C1CCCCN1` (stereo unspecified) gave aSyn UTR act 103.
CC1=NN(c2ccc(C)c(C)c2)C(=O)/C1=C\C=C\c1ccc([N+](=O)[O-])o1 was read as aSyn UTR act 78.
Screening COc1cccc(/C=N/NC(=O)c2c(C)nc3ccc(Br)cn23)c1O returned aSyn UTR act 71.
`Clc1ccc(-c2nnc(CCc3ccccc3)o2)c(Cl)c1` gave aSyn UTR act -155*.
`O=C(Nc1ccccn1)c1ccc(C(=O)c2ccccc2)cc1` gave aSyn UTR act -108*.
`O=C(NC(=S)Nc1cccc(Cl)c1N1CCCC1)c1ccc(-c2cccc([N+](=O)[O-])c2)o1` gave aSyn UTR act -63*.
For CC1CCc2nc(NC(=O)Cc3cccs3)sc2C1 (stereo unspecified) the results were aSyn UTR act -160*.
For CC1(C)CC(=O)c2c(O)cc(OCc3ccc([N+](=O)[O-])cc3)cc2O1 the results were aSyn UTR act -150*.
For Cc1cc(C)c2c(N)c(C(=O)N/N=C/c3ccccc3)sc2n1 the results were aSyn UTR act -108*.
